Inconclusive results are not listed. Entries that show only a call come without a potency. Active and inactive are the calls of the source. Unless noted, calls come from the whole dose curve; as a rule, active = well fitted curve in the direction sought with a large enough effect; inconclusive = small, poorly fitted or top-dose-only effect, or another doubt; inactive = no such curve, though single readings can be large; an effect the other way counts as inactive or inconclusive.
Assays:
[1] = Immunotoxin (HA22) sensitization/mitigation study. Vehicle arm (PBS) (AID 1159510; call rule not given here; note: potency is the fitted concentration of half-maximal effect)
[2] = Immunotoxin (SS1P) sensitization/mitigation study. Vehicle arm (DMEM) (AID 1159513; call rule not given here; note: potency is the fitted concentration of half-maximal effect)
[3] = High-throughput drug toxicity screening in the BPDCN cell line Gen2.2 (AID 1224824; call rule not given here;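 note: cells exposed to compounds for 48 h before reading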); conditions: Gen2.2 BPDCN cells; at 45.8 µM (top of the series)
Method in brief: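 Seed 500 exponentially growing Gen2.2 cells/well; add compounds by pin tool; incubate 48 h, 37 °C, 5% CO2; add CellTiter-Glo, 15 min RT; read luminescence. % activity vs DMSO (100%) and bortezomib (0%).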

[4] = High-throughput drug toxicity screening in the BPDCN cell line Cal-1 (AID 1224825; call rule not given here); conditions: Cal-1 BPDCN cell viability, qHTS; at 45.8 µM (top of the series)
Method in brief: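 500 Cal-1 cells/well, RPMI + glutamine + 10% FBS (phenol red-free); cpd added by pin tool; 48 h, 37C, 5% CO2; CTG 15 min RT, lumi read. Normalised: DMSO 100%, bortezomib 9.2 uM 0%.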

[5] = qHTS assay for measurement of the activity of small molecule inhibitors on Zika virus induced Caspase-3 activity in human iPSC derived neural progenitor cells (hNPCs) (AID 1224857); note: nearly all actives have a fitted effect of over 65% in size
Method in brief: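 Caspase-3/7 induction by a 6-hour ZIKV infection was quantified with a luminescent Caspase-Glo 3/7 reagent incubated 30 minutes at room temperature. Compounds were preincubated with hNPCs for 1 hour; inhibition was calculated against uninfected and infected control wells.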

[6] = qHTS assay for measurement of the activity of small molecule inhibitors on Zika virus induced Caspase-3 activity in human astrocytoma cells (AID 1224859)
Method in brief: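 In SNB-19 cells plated at 250 cells/well and grown 16-20 h, compounds were applied 1 h before ZIKV (2 FFU/cell). Six hours later caspase-3/7 luminescence was recorded.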

[7] = qHTS Screen of the MIPE 4.0 Collection Against Ewings Sarcoma (RDES) (AID 1259252); note: nearly all actives have a fitted effect of over 35% in size; note: potency is the fitted concentration of half-maximal effect
Method in brief: (§1)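 CellTiter-Glo luminescence after 48 h compound exposure (titration) gave viability; percent activity used DMSO-treated cells as no inhibition and medium-only wells as full inhibition. Cells grown in RPMI/5% FBS, dosed 4 h post-seeding.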

[8] = qHTS Screen of the MIPE 4.0 Collection Against Ewings Sarcoma (TC71) (AID 1259253); note: nearly all actives have a fitted effect of over 40% in size; note: potency is the fitted concentration of half-maximal effect
Method in brief: as §1

[9] = qHTS Screen of the MIPE 4.0 Collection Against Ewings Sarcoma (EW8) (AID 1259255); note: nearly all actives have a fitted effect of over 35% in size; note: potency is the fitted concentration of half-maximal effect
Method in brief: as §1

[10] = Identifying Small Molecule Inhibitors of Pancreatic Cancer Stem Cells (A2780, Spheroid) (AID 1259357); conditions: Potency: A2780 spheroid viability;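 note: compound exposure lasted 48 h before the ATP luminescence read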; note: potency is the fitted concentration of half-maximal effect
Method in brief: (§2)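 Cytotoxicity read by CellTiter-Glo luminescence after 48 h compound exposure at 37C; percent activity scaled between DMSO-treated cells and cell-free wells. Spheroid formats used cells pre-formed 14 days in stem cell media on hydrogel.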

[11] = Identifying Small Molecule Inhibitors of Pancreatic Cancer Stem Cells (A278, Adherent) (AID 1259361); note: nearly all actives have a fitted effect of over 35% in size
Method in brief: as §2

[12] = Identifying Small Molecule Inhibitors of Pancreatic Cancer Stem Cells (Panc1, Adherent) (AID 1259362); conditions: Potency: viability; note: potency is the fitted concentration of half-maximal effect
Method in brief: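 Pre-formed 14-day tumor spheroids or adherent cells dosed and incubated 48 h, 37C, 5% CO2. Viability assessed by CellTiter-Glo.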

[13] = Identifying Small Molecule Inhibitors of Pancreatic Cancer Stem Cells (SN12C, Spheroid) (AID 1259360); conditions: Potency: SN12C spheroid viability; note: potency is the fitted concentration of half-maximal effect
Method in brief: as §2

[14] = P-glycoprotein substrates identified in KB-3-1 adenocarcinoma cell line, qHTS therapeutic library screen (AID 1346986); note: nearly all actives have a fitted effect of over 60% in size;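 note: potency is the fitted concentration of half-maximal effect; potency is for cytotoxicity meaning loss of cell viability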
Method in brief: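 Counter-screen: cherry-picked hits retested in the KB pair and in HEK-293 pcDNA/MDR-19 cells ± tariquidar. Primary screen used 72 h CellTiter-Glo viability in KB-3-1 and KB-8-5-11.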

[15] = P-glycoprotein substrates identified in KB-8-5-11 adenocarcinoma cell line, qHTS therapeutic library screen (AID 1346987); note: nearly all actives have a fitted effect of over 65% in size; note: potency is the fitted concentration of half-maximal effect
Method in brief: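 P-gp-mediated resistance screen: KB-8-5-11 cells treated 72 h with compounds in dose-response. CellTiter-Glo viability.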

[16] = Natriuretic polypeptide receptor (hNpr1) antagonism - Pilot counterscreen GloSensor control cell line (AID 1347045; calls by dose curve)
Method in brief: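 This counterscreen uses HEK293 cells expressing the GIP/pGS-40F cGMP biosensor. Compound-treated cells are challenged with 50 uM sodium nitroprusside, and the luciferase signal is compared before and after stimulation.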

[17] = target: Atrial natriuretic peptide receptor 1 (Homo sapiens) (UniProt P16066); test: Natriuretic polypeptide receptor (hNpr1) antagonism - Pilot screen (AID 1347049; calls by dose curve;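 note: agonist-evoked cGMP luminescence read 20 min after hNppA addition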)
Method in brief: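 Readout is cGMP-driven firefly luciferase luminescence in HEK293 cells carrying hNpr1 and a PDE5-domain GloSensor, read before and 20 min after 0.1 nM hNppA stimulation. Cells had 2% substrate reagent for 2 h and test compound for 30 min.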

[18] = qHTS assay to identify small molecule inhibitors of chordoma cells - UCH-1 (AID 1259355); note: nearly all actives have a fitted effect of over 55% in size
Method in brief: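 Seed 800 cells per well; incubate overnight at 37 C, 5% CO2. Add test compounds (15 concentrations), then the auranofin–topoisomerase-agent combination. Incubate 48hr, add CellTiter-Glo, wait 30min, read luminescence.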

[19] = qHTS assay to identify small molecule inhibitors of chordoma cells - UCH-2 (AID 1259356)
[20] = Identifying Small Molecule Inhibitors of Pancreatic Cancer Stem Cells (Panc1, Spheroid) (AID 1259359);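 note: compound exposure lasted 48 h before reading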
Method in brief: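 Spheroids grown 14 days in stem cell media on hydrogel-coated nonadherent plates; 2D lines seeded directly. Compounds added after 4 h attachment, 48 h at 37C, 5% CO2; CellTiter-Glo luminescence normalized to DMSO (no inhibition) and no-cell wells (full inhibition).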

Atrial natriuretic peptide receptor 1 (Homo sapiens), sequence (P16066 whole entry, looked up): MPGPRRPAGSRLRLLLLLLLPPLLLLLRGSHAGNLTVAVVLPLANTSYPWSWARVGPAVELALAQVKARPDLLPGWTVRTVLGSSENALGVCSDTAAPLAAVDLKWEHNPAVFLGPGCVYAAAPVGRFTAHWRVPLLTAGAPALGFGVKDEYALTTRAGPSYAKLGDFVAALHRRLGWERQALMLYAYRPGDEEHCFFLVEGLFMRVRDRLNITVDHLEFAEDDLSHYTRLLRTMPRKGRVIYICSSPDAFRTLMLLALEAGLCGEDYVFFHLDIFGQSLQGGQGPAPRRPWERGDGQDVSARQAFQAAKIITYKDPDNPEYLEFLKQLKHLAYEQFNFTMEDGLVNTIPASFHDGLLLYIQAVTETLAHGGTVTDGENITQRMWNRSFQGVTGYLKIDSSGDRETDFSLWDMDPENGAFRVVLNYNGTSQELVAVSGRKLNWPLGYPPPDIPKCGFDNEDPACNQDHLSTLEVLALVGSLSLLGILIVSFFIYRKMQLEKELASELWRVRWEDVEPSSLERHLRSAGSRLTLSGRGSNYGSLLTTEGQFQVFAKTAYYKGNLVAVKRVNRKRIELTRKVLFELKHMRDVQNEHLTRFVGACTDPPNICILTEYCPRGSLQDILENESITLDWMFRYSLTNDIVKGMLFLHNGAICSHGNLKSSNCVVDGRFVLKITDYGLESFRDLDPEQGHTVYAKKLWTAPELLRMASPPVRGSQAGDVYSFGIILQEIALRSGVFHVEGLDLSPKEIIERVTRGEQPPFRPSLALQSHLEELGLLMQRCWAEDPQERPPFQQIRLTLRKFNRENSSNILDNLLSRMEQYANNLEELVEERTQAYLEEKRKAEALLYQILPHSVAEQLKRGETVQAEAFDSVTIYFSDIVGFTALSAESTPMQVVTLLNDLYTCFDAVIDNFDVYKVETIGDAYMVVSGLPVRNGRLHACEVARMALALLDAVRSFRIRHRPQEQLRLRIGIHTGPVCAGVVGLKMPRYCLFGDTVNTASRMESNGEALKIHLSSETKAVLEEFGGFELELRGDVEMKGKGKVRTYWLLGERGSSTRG

C[C@@H]1[C@@H](CC(C[C@H]2O[C@@H]3O[C@]4(C)CC[C@@H]5[C@H](C)CC[C@@H]([C@H]2C)[C@@]35OO4)C[S+](=O)([O-])c2ccc(COC(=O)N(C)C)cc2)O[C@@H]2O[C@]3(C)CC[C@H]4[C@H](C)CC[C@@H]1[C@@]24OO3 (some centres undefined)
Potency [1]: 0.0332 µM (active) | Potency [2]: 0.418 µM (active) | cell viability, % of control (lower = more cytotoxic) [3]: 15.5% | viability (% of control) [4]: 13.4% | Potency [5]: inactive | outcome [6]: inactive | Potency [7]: 0.418 µM (active) | Potency [8]: 0.332 µM (active) | Potency [9]: 0.264 µM (active) | Potency [10]: 0.059 µM (active) | IC50 (viability decrease) [11]: 0.0418 µM (active) | Potency [12]: 0.0372 µM (active)

COC[C@H]1OC(=O)c2coc3c2[C@@]1(C)C1=C(C3=O)C2CCC(=O)[C@@]2(C)C[C@H]1OC(C)=O (some centres undefined)
Potency [1]: 5.9 µM (active) | Potency [2]: 16.6 µM (active) | Potency [5]: inactive | outcome [6]: inactive | Potency [13]: 18.7 µM (active) | IC50 (viability decrease) [11]: 23.5 µM (active) | Potency [12]: 0.296 µM (active) | Potency [14]: inactive | Potency [15]: inactive | Potency [16]: inactive | Potency [17]: inactive

O=c1[nH]c2ccccc2n1CCCN1CCC(n2c(=O)[nH]c3cc(Cl)ccc32)CC1
cell viability, % of control (lower = more cytotoxic) [3]: 278% | viability (% of control) [4]: 61.6% | Potency [5]: inactive | Potency [7]: inactive | Potency [8]: inactive | Potency [18]: inactive | Potency [19]: inactive | Potency [17]: inactive

COC[C@@H](NC(C)=O)C(=O)NCc1ccccc1
cell viability, % of control (lower = more cytotoxic) [3]: 142% | viability (% of control) [4]: 115% | outcome [6]: inactive | Potency [7]: inactive | Potency [8]: inactive | Potency [9]: inactive | Potency [15]: inactive

C[C@@H]1[C@@H](C(=O)C[C@H]2O[C@@H]3O[C@]4(C)CC[C@@H]5[C@H](C)CC[C@@H]([C@H]2C)[C@@]35OO4)O[C@@H]2O[C@]3(C)CC[C@H]4[C@H](C)CC[C@@H]1[C@@]24OO3
Potency [1]: 0.0264 µM (active) | Potency [2]: 0.209 µM (active) | cell viability, % of control (lower = more cytotoxic) [3]: 9% | viability (% of control) [4]: 7.82% | Potency [5]: inactive | outcome [6]: inactive | Potency [7]: 3.72 µM (active) | Potency [8]: 4.69 µM (active) | Potency [9]: 0.743 µM (active)

COc1ccc2c(c1OC)CN1CCc3cc4c(cc3C1C2)OCO4 (centres undefined)
cell viability, % of control (lower = more cytotoxic) [3]: 173% | viability (% of control) [4]: 62.2% | outcome [6]: inactive | Potency [7]: 14.8 µM (active) | Potency [18]: inactive | Potency [19]: inactive | Potency [14]: 9.2 µM (active) | Potency [15]: inactive

O=P1(NCCCl)OCCCN1CCCl (centres undefined)
cell viability, % of control (lower = more cytotoxic) [3]: 49.3% | viability (% of control) [4]: 20.1% | Potency [5]: inactive | outcome [6]: inactive | Potency [9]: 20.9 µM (active) | Potency [18]: inactive | Potency [19]: inactive | Potency [15]: 10.5 µM (active)

CN(C)CCc1ccc(O)cc1
cell viability, % of control (lower = more cytotoxic) [3]: 191% | viability (% of control) [4]: 108% | Potency [5]: inactive | outcome [6]: inactive | Potency [7]: inactive | Potency [9]: inactive | Potency [18]: inactive | Potency [19]: inactive | Potency [15]: inactive

CC1=C2C[C@@H]3[C@@H](CC=C4C[C@@H](O)CC[C@@]43C)[C@@H]2CC[C@]12O[C@H]1C[C@H](C)CN[C@H]1[C@H]2C
Potency [1]: 23.5 µM (active) | Potency [2]: 20.9 µM (active) | cell viability, % of control (lower = more cytotoxic) [3]: 107% | viability (% of control) [4]: 116% | Potency [5]: inactive | outcome [6]: inactive | Potency [7]: inactive | Potency [13]: inactive | IC50 (viability decrease) [11]: inactive | Potency [15]: inactive

O=C(O)C(=O)c1cn(Cc2ccccc2)c2ccc(-c3ccc(OC(F)(F)F)cc3)cc12
Potency [1]: 23.5 µM (active) | cell viability, % of control (lower = more cytotoxic) [3]: 171% | viability (% of control) [4]: 118% | Potency [5]: inactive | Potency [7]: inactive | Potency [9]: inactive | outcome [20]: inactive | Potency [13]: 18.7 µM (active) | Potency [14]: inactive | Potency [15]: inactive

CCCC(C)(COC(N)=O)COC(=O)NC(C)C (centres undefined)
cell viability, % of control (lower = more cytotoxic) [3]: 386% | viability (% of control) [4]: 110% | Potency [5]: inactive | outcome [6]: inactive | Potency [7]: inactive | Potency [8]: inactive | Potency [9]: inactive | Potency [18]: inactive | Potency [19]: inactive | Potency [14]: inactive | Potency [15]: inactive | Potency [16]: inactive | Potency [17]: inactive

CNC(=O)N1N=C(c2ccc(N)cc2)c2cc3c(cc2CC1C)OCO3 (centres undefined)
Potency [2]: 5.26 µM (active) | cell viability, % of control (lower = more cytotoxic) [3]: 24.2% | viability (% of control) [4]: 9.51% | Potency [5]: inactive | outcome [6]: inactive | Potency [7]: 9.35 µM (active) | Potency [10]: inactive | Potency [13]: inactive | IC50 (viability decrease) [11]: 7.43 µM (active)

— PubChem BioAssay (NCATS)
